# Data: PubChem BioAssay AID1159580 (chemical genetic matrix, 2015)
# The whole screen tested about 5,500 compounds, of which about 2,000 (36%) were called active. About 18% were inconclusive and are not listed. The list shows a part of the results. A number with no mark means an inactive call. Cut-off read from the data, not from the text of the source: active = normalized growth mostly below about 0.91 (no sharp cut-off); inconclusive = no clear call, values can overlap the other calls; inactive = mostly above about 0.92.
# Experiment: chemical genetic growth profiling, strain panel (AID 1159580);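 note: tested at 20 µM; growth read once vehicle control cultures reached saturation at 30 °C; 1 = growth at the plate median or of vehicle wells; lower values mean less growth of the strain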
# Details: S. cerevisiae deletion strains, growth OD
compound,measurement,setting,value
O=c1cc(-c2ccccc2)oc2cccc(O)c12,normalized growth,"locus YAL021C, strain ccr4, active compounds read low",0.95
same,normalized growth,"locus YAL026C, strain drs2, active compounds read low",0.93
same,normalized growth,"locus YAL030W, strain snc1, active compounds read low",0.972
same,normalized growth,"locus YBL061C, strain skt5, active compounds read low",0.938
same,normalized growth,"locus YBR009C, strain hhf1, active compounds read low",0.969
same,normalized growth,"locus YBR023C, strain chs3, active compounds read low",0.892 (active)
same,normalized growth,"locus YBR171W, strain sec66, active compounds read low",0.952
same,normalized growth,"locus YBR231C, strain swc5, active compounds read low",0.943
same,normalized growth,"locus YBR279W, strain paf1, active compounds read low",0.931 (active)
same,normalized growth,"locus YCL011C, strain gbp2, active compounds read low",0.967
same,normalized growth,"locus YCL016C, strain dcc1, active compounds read low",0.938
same,normalized growth,"locus YCL061C, strain MRC1, active compounds read low",0.969
same,normalized growth,"locus YCL069W, strain vba3, active compounds read low",0.959
same,normalized growth,"locus YCR088W, strain abp1, active compounds read low",0.972
same,normalized growth,"locus YDL005C, strain med2, active compounds read low",0.994
same,normalized growth,"locus YDL040C, strain nat1, active compounds read low",0.961
same,normalized growth,"locus YDR001C, strain nth1, active compounds read low",0.961
same,normalized growth,"locus YDR069C, strain doa4, active compounds read low",0.985
same,normalized growth,"locus YDR137W, strain rgp1, active compounds read low",0.716 (active)
same,normalized growth,"locus YDR159W, strain sac3, active compounds read low",1.03
same,normalized growth,"locus YDR195W, strain ref2",1.37 [resistant] (active)
same,normalized growth,"locus YDR297W, strain sur2, active compounds read low",0.977
same,normalized growth,"locus YDR334W, strain swr1, active compounds read low",0.964
same,normalized growth,"locus YDR335W, strain msn5, active compounds read low",0.968
same,normalized growth,"locus YDR392W, strain spt3, active compounds read low",0.605 (active)
same,normalized growth,"locus YEL003W, strain gim4, active compounds read low",0.981
same,normalized growth,"locus YEL037C, strain rad23, active compounds read low",0.959
same,normalized growth,"locus YEL061C, strain CIN8 (second series), active compounds read low",0.963
same,normalized growth,"locus YER015W, strain faa2, active compounds read low",0.969
same,normalized growth,"locus YER016W, strain bim1, active compounds read low",0.974
same,normalized growth,"locus YER111C, strain swi4, active compounds read low",0.985
same,normalized growth,"locus YER155C, strain BEM2 (second series), active compounds read low",0.506 (active)
same,normalized growth,"locus YFR010W, strain ubp6, active compounds read low",0.959
same,normalized growth,"locus YGL167C, strain pmr1, active compounds read low",0.969
same,normalized growth,"locus YGL173C, strain kem1, active compounds read low",0.946
same,normalized growth,"locus YGL227W, strain vid30, active compounds read low",0.977
same,normalized growth,"locus YGL240W, strain doc1, active compounds read low",0.924
same,normalized growth,"locus YGL253W, strain hxk2, active compounds read low",0.859 (active)
same,normalized growth,"locus YHR013C, strain ard1, active compounds read low",0.897
same,normalized growth,"locus YHR027C, strain rpn1, active compounds read low",0.98
same,normalized growth,"locus YHR030C, strain SLT2, active compounds read low",1.02
same,normalized growth,"locus YHR079C, strain IRE1, active compounds read low",0.992
same,normalized growth,"locus YHR142W, strain chs7, active compounds read low",0.765 (active)
same,normalized growth,"locus YJL092W, strain hpr5, active compounds read low",0.975
same,normalized growth,"locus YJL095W, strain BCK1 (second series), active compounds read low",0.971
same,normalized growth,"locus YJL095W, strain BCK1, active compounds read low",0.995
same,normalized growth,"locus YJL115W, strain asf1, active compounds read low",0.979
same,normalized growth,"locus YJL129C, strain trk1, active compounds read low",0.912
same,normalized growth,"locus YJL154C, strain vps35, active compounds read low",0.981
same,normalized growth,"locus YJL164C, strain tpk1, active compounds read low",0.902 (active)
same,normalized growth,"locus YJL166W, strain qcr8, active compounds read low",0.908
same,normalized growth,"locus YJL187C, strain SWE1, active compounds read low",0.966
same,normalized growth,"locus YJR066W, strain TOR1, active compounds read low",0.923
same,normalized growth,"locus YKL160W, strain elf1, active compounds read low",0.872 (active)
same,normalized growth,"locus YKR026C, strain gcn3, active compounds read low",0.969
same,normalized growth,"locus YKR091W, strain srl3, active compounds read low",0.985
same,normalized growth,"locus YLL001W, strain dnm1, active compounds read low",0.939
same,normalized growth,"locus YLL026W, active compounds read low",0.972
same,normalized growth,"locus YLL041C, strain sdh2, active compounds read low",0.97
same,normalized growth,"locus YLR027C, strain aat2, active compounds read low",0.934
same,normalized growth,"locus YLR113W, strain HOG1, active compounds read low",1.03
same,normalized growth,"locus YLR221C, strain rsa3, active compounds read low",0.883 (active)
same,normalized growth,"locus YLR258W, strain gsy2, active compounds read low",0.961
same,normalized growth,"locus YLR262C, strain YPT6 (second series), active compounds read low",0.78 (active)
same,normalized growth,"locus YLR320W, strain mms22, active compounds read low",0.774 (active)
same,normalized growth,"locus YLR342W, strain FKS1, active compounds read low",0.984
same,normalized growth,"locus YLR357W, strain rsc2, active compounds read low",1.01
same,normalized growth,"locus YLR370C, strain arc18, active compounds read low",0.964
same,normalized growth,"locus YLR384C, strain iki3, active compounds read low",0.976
same,normalized growth,"locus YML120C, strain ndi1, active compounds read low",0.917
same,normalized growth,"locus YMR058W, strain fet3, active compounds read low",0.888 (active)
same,normalized growth,"locus YMR125W, strain sto1, active compounds read low",1
same,normalized growth,"locus YMR129W, active compounds read low",0.979
same,normalized growth,"locus YMR205C, strain PFK2, active compounds read low",0.972
same,normalized growth,"locus YMR231W, strain pep5, active compounds read low",0.986
same,normalized growth,"locus YNL071W, strain lat1, active compounds read low",0.62 (active)
same,normalized growth,"locus YNL183C, strain NPR1, active compounds read low",0.943
same,normalized growth,"locus YNL209W, strain ssb2, active compounds read low",0.978
same,normalized growth,"locus YNL248C, strain rpa49, active compounds read low",0.755 (active)
same,normalized growth,"locus YNL322C, strain KRE1 (second series), active compounds read low",0.996
same,normalized growth,"locus YNR049C, strain mso1, active compounds read low",0.965
same,normalized growth,"locus YOR001W, strain rrp6, active compounds read low",0.911
same,normalized growth,"locus YOR070C, strain gyp1, active compounds read low",0.937
same,normalized growth,"locus YOR080W, strain dia2, active compounds read low",0.982
same,normalized growth,"locus YOR083W, strain WHI5, active compounds read low",0.886 (active)
same,normalized growth,"locus YOR106W, strain vam3, active compounds read low",0.923
same,normalized growth,"locus YOR231W, strain MKK1, active compounds read low",1.01
same,normalized growth,"locus YOR265W, strain rbl2, active compounds read low",0.954
same,normalized growth,"locus YOR270C, strain vph1, active compounds read low",0.66 (active)
same,normalized growth,"locus YOR290C, strain snf2, active compounds read low",0.873
same,normalized growth,"locus YPL051W, strain arl3, active compounds read low",0.853 (active)
same,normalized growth,"locus YPL078C, strain atp4, active compounds read low",0.807 (active)
same,normalized growth,"locus YPL106C, strain sse1, active compounds read low",0.973
same,normalized growth,"locus YPL240C, strain hsp82, active compounds read low",0.974
same,normalized growth,"locus YPL256C, strain CLN2, active compounds read low",1.05
